This is part of a sample that, as a whole, favours compounds with a hit. Of some 83,000 tested, about 20% had one in any assay.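 Growth was measured after 48 h exposure to one concentration of compound in 96-well plates. Values under 10 count as active.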 Active and inactive are the calls of the source.
test system: HL-60(TB) leukemia; experiment: NCI-60 one-dose screen, 48 h (100 = growth as untreated, 0 = no growth, -100 = all killed); conditions: 10 µM unless noted

Compound | growth
O=C1CCCc2nc3sc4c(=O)n(-c5ccccc5Cl)nnc4c3cc21 | 109% (inactive)
Nc1ccc2c(c1)c(N)nn2C(=O)Nc1ccc(Cc2ccccc2)cc1 | 16.4% (inactive)
COc1ccc2c(c1)nc(N)c1c3cc(C)c(C)cc3cn21 | 79.6% (inactive)
O=S(=O)(NCCNc1nccc(-c2c(-c3cccc(F)c3)nc3occn23)n1)c1ccc(Br)cc1 | 103% (inactive)
CCOC(=O)CC(C)=N | 93.9% (inactive)
CCOC(=O)Cn1c(C)c(/C=N/NC(=O)c2cc3c(ccc4ccccc43)o2)c2ccccc21 | 0.68% (active)
O=C(/C=C/c1ccccc1)c1ccc2ccccc2c1 | 56.1% (inactive)
Cn1cc(-c2nc(-c3cn(C)c4ncccc34)cs2)c2cc(F)ccc21 | 30.7% (inactive)
COc1ccc2c(c1)CC=C1[C@@H]2CC[C@]2(C)C(=O)/C(=N/O)C[C@@H]12 | 53.4% (inactive)
COc1ccc(/C=c2/c(=O)[nH]c3nc4sc(C)c(C)c4c(=O)n23)cc1 | 71.8% (inactive)
O=C(O)c1c[nH]c2ccccc2c1=O | 91.2% (inactive)
CCOC(=O)c1nn(C2CCCCO2)c2ccc(NS(=O)(=O)c3ccc(C)cc3)cc12 (stereo not given) | 97.6% (inactive)
COP(=O)(OC)C(c1ccc(O)cc1)(c1ccc(O)cc1)c1ccc(O)cc1 | 93.4% (inactive)
S=c1[nH]nc(-c2cc3ccc2CCc2ccc(cc2)CC3)n1-c1ccccc1 | 89.7% (inactive)
COc1ccc(Cn2cc(Cn3cc(C=C4C(=O)NC(=O)NC4=O)c4ccccc43)nn2)cc1 | 82.6% (inactive)
O=[N+]([O-])c1ccc(-c2cc3c(Nc4ccc(Sc5nc6ccccc6s5)c(Cl)c4)ncnc3s2)cc1 | 21.6% (inactive)
CCc1ccc(/C=C/c2ccc(O)c3ncccc23)[n+](C)c1 | 104% (inactive)
COc1ccc2nc3nc4ccc[nH]c4cc3c2c1 | 85.6% (inactive)
CCN=Cc1c(O)c(O)c(C(C)C)c2cc(C)c(-c3c(C)cc4c(C(C)C)c(O)c(O)c(C=NCC)c4c3O)c(O)c12 | 27.3% (inactive)
Cc1[nH]c(-c2ccc3cc[nH]c3c2)c2c1C(=O)CCCC2 | 20.5% (inactive)

Compound | growth
O=C1/C(=C/c2ccc(Br)cc2)C=C(c2ccccc2)N1CCc1ccccc1 | 83.8% (inactive)
Cc1nc(Nc2ccc(NC(=S)Nc3ccccc3)cc2)nc2nc(Nc3cccc(Cl)c3)[nH]c(=O)c12 | 57.1% (inactive)
CCn1cc(C(=O)O)c(=O)c2cc(F)c(N3CCN(S(=O)(=O)c4ccc(Cl)cc4)CC3)cc21 | 8.96% (active)
COc1cc(OC)c2c(=O)c(O)c(-c3ccccc3)oc2c1 | 53.4% (inactive)
CCC(CCCN1C(=O)c2ccccc2C1=O)Nc1cc(OC)cc2c(C)ccnc12 (stereo not given) | 87.4% (inactive)
CCCCCCCCCc1cc[n+](CC(=O)c2ccc([N+](=O)[O-])cc2)cc1 | -40.4% (active)
CC(C)(C)C(CCc1ccc(Cl)cc1)N1CCN(C2CCCCC2)CC1 (stereo not given) | 48.2% (inactive)
NC1=CC(=O)c2ccccc2C1=O | 81.6% (inactive)
Cc1[nH]c(C(=O)Nc2ccc(C(N)=O)cc2NC(C)C)c(Cl)c1Cl | 99.7% (inactive)
CN1CCCCC1CCN1c2ccccc2Sc2ccc(Br)cc21 (stereo not given) | 34.9% (inactive)
C#CCOc1ccc(C2=NN(CCCC)C3N=C(Cl)c4ncn(CCCC)c4N23)cc1OCC#C (stereo not given) | 99.4% (inactive)
Nc1cc2c(cc1Br)[nH]c(=O)c1ccccc12 | 91% (inactive)
O=C(CN1CCN(C(=O)c2ccccc2)CC1)Nc1ccccc1SCc1ccccc1 | 80.5% (inactive)
CCOC(=O)C(CC(c1ccccc1)N1CCCCC1)[N+](=O)[O-] (stereo not given) | 73.4% (inactive)
CCc1ccc(-c2nnc(COc3ccc(-c4nc5ccc(C)cc5[nH]4)cc3OC)o2)cc1 | 6.14% (active)
C/C=C(\C)C(=O)N[C@H]1[C@@H](OC(C)=O)C[C@]2(C)C3CC[C@@]4(C)C(CC[C@@H]4C(C)N(C)C)C3CCC2[C@H]1O (stereo not given in full) | 70.5% (inactive)
O=C1C(Cl)=C(NCCCN(CCCNC2=C(Cl)C(=O)c3ccccc3C2=O)C2=C(Cl)C(=O)c3ccccc3C2=O)C(=O)c2ccccc21 | 37.6% (inactive)
O=S(=O)(Cc1ccccc1)c1ccccc1 | 96.5% (inactive)
COc1ccc(-c2cc(-c3nnc(SCC(=O)Nc4ccc(/C(C)=N\O)cc4)o3)c3ccccc3n2)cc1 | 104% (inactive)
O=C(O)c1cn(C2CC2)c2cc(N3CCN(C(=O)N/N=C/c4ccccc4)CC3)c(F)cc2c1=O | 100% (inactive)

Source: PubChem BioAssay (NCI)
